Sampled rows, rich in hits. Any-hit rate of the full collection: about 3.4%.
FAK blocker = FAK kinase inhibitors, primary screen, biochemical; Focal adhesion kinase 1 (Homo sapiens), Q05397; 97,000 tested, 0.84% active; biochemical FAK kinase activity assay; inhibition, %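 (tested at 7 µM)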; in the data active = inhibition above about 19%;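 note: 0% = DMSO and 100% = reference compound high control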
ERa SRC1 pot = enhancers of ERα–SRC-1 coactivator binding, primary screen, biochemical, TR-FRET, ERα LBD, low estradiol. Estrogen receptor (Homo sapiens), P03372. coactivator binding (% of control), % at 25.6 µM. 86,000 tested, 1.3% active. TR-FRET ERalpha-LBD/SRC-Cy5 coactivator binding, 2 h; 100 = basal binding, no effect; in the data active = activity above about 200%;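 note: binding measured in presence of low estradiol as agonist stimulus; 0% = peptide alone without receptor and 100% = receptor with peptide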
LYP inh 2 = PTPN22 phosphatase inhibitors, primary screen, biochemical, DiFMUP fluorescence, 2 µM. recombinant LYP catalytic domain. Tyrosine-protein phosphatase non-receptor type 22 (Homo sapiens), Q9Y2R2. inhibition, % at 2 µM. 96,000 tested, 0.21% active;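 active = inhibition at 2 µM at or above a set limit, the screen mean plus 3 SD, cut at about 24% in these data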;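 note: 0% = DMSO with enzyme and 100% = enzyme fully blocked by orthovanadate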
ERb SRC1 inh = inhibitors of ERβ-SRC1 coactivator interaction, primary screen, biochemical, TR-FRET, ERβ LBD, SRC-1 peptide; Estrogen receptor beta (Homo sapiens), Q92731; TR-FRET ER-beta LBD / SRC1-Cy5 peptide binding; receptor agonist-loaded with 1 µM estradiol; inhibition, % at 25.6 µM; 86,000 tested, 1.3% active; AID 633, 2007;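 active = compounds whose percent inhibition of the receptor-coactivator binding signal exceeds about 50% in the single-dose screen, limit read from the data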;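 note: 0% = receptor plus peptide wells without compound and 100% = peptide-only wells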
Target sequence (Q92731 whole entry, looked up, the tested form may be a part): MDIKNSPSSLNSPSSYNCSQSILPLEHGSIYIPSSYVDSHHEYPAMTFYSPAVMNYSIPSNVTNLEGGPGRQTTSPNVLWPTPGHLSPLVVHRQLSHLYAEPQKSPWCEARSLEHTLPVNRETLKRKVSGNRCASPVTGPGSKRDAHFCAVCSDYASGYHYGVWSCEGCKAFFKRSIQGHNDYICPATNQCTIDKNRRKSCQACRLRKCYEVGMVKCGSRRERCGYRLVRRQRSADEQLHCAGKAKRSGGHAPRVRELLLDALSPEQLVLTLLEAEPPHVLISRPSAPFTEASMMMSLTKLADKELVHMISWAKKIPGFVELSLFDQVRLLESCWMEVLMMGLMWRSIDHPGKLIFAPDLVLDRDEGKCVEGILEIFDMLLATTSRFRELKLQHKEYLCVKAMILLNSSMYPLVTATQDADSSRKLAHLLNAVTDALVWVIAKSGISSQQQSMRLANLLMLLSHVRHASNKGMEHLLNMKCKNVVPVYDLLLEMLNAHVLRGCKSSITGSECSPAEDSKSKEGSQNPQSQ
ERa SRC1 inh = ERα–SRC-1 coactivator interaction inhibitors, primary screen, biochemical, TR-FRET, ERα LBD, estradiol-bound; Estrogen receptor (Homo sapiens), P03372; TR-FRET ER-alpha LBD / SRC-1 peptide; inhibition, % at 25.6 µM; 86,000 tested, 1.7% active; AID 629, 2007; in the data active = inhibition above about 50%;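 note: 0% = receptor plus peptide control and 100% = peptide only without receptor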
PTPN22 act = LYP phosphatase activators, primary screen, biochemical, DiFMUP fluorescence, 2 µM. Tyrosine-protein phosphatase non-receptor type 22 (Homo sapiens), Q9Y2R2. recombinant LYP; 0 = plate median, 100 = signal doubled. activation, % at 2 µM. 96,000 tested, 0.11% active. AID 697, 2007;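 active = activation at 2 µM above a set limit, the mean plus 5 SD, cut at about 37% in these data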
Numbers without * were called inactive; [ ] = dose if it differs, or a comment.

`Nc1nc(N2C(=O)C3CC=CCC3C2=O)nn1-c1ccccc1` (configuration not stated) gave FAK blocker -3.3, ERa SRC1 pot 116.3, LYP inh 2 8.8, ERb SRC1 inh -7.5, ERa SRC1 inh 56.7* and PTPN22 act -5.0.
`Cc1cccc(S(=O)(=O)c2c(N)n(/N=C/c3ccco3)c3nc4ccccc4nc23)c1` gave FAK blocker 4.4, ERa SRC1 pot 252.6*, LYP inh 2 5.7, ERb SRC1 inh 9.9, ERa SRC1 inh 1.3 and PTPN22 act -7.3.
`COc1ccc(-c2ccc(-c3noc(-c4cccs4)n3)c(OC)n2)cc1` gave FAK blocker -30.5, ERa SRC1 pot 473.7*, LYP inh 2 9.8, ERb SRC1 inh 28.8, ERa SRC1 inh 37.4 and PTPN22 act -6.0.
`COC(=O)c1c(C)oc2ccc(NS(=O)(=O)c3cc(OC)ccc3OC)cc12` gave FAK blocker 12.6, ERa SRC1 pot 102.3, LYP inh 2 -3.3, ERb SRC1 inh -13.8, ERa SRC1 inh -17.7 and PTPN22 act -1.0.
Screening Cc1occc1C(=O)Nc1ccccc1NC(=O)c1ccoc1C returned FAK blocker 0.1, ERa SRC1 pot 115.8, LYP inh 2 -1.2, ERb SRC1 inh 54.8*, ERa SRC1 inh 57.8* and PTPN22 act -3.8.
`Cc1nn(C)c(Oc2ccccc2)c1CCNS(=O)(=O)c1ccccc1` gave FAK blocker -0.4.
Screening COc1ccc(/C(O)=C2\C(=O)C(=O)N(Cc3ccco3)C2c2cc(OC)ccc2OC)cc1 (configuration not stated) returned FAK blocker -1.6, ERa SRC1 pot 104.6, LYP inh 2 -8.3, ERb SRC1 inh -5.5, ERa SRC1 inh 4.0 and PTPN22 act 6.0.
O=C(Nc1ccccc1-c1nc2ccccc2o1)c1ccc2c(c1)OCCO2 was read as FAK blocker 0.5, ERa SRC1 pot 217.0*[fluorescence artefact?], LYP inh 2 4.8, ERb SRC1 inh 27.9, ERa SRC1 inh 49.5 and PTPN22 act -1.1.
`CC(C)c1nc2sc3c(NCc4ccco4)ncnc3c2c2c1COC(C)(C)C2` gave FAK blocker 17.0, ERa SRC1 pot 138.1, LYP inh 2 3.9, ERb SRC1 inh 41.3, ERa SRC1 inh 53.8*[fluorescence artefact?] and PTPN22 act -7.0.
For O=C(OCC1OC(n2cnc3c(N(C(=O)c4ccccc4)C(=O)c4ccccc4)ncnc32)C(O)C1F)c1ccccc1 (configuration not stated) the results were FAK blocker 4.3, ERa SRC1 pot 80.4, LYP inh 2 59.9*, ERb SRC1 inh 27.6, ERa SRC1 inh 10.7 and PTPN22 act -58.6.
For O=C(NCCc1ccccc1)c1ccc2nc(-c3ccco3)c(-c3ccco3)nc2c1 the results were FAK blocker 16.0, ERa SRC1 pot 27.3, LYP inh 2 2.0, ERb SRC1 inh 88.4*[fluorescence artefact?], ERa SRC1 inh 86.3*[fluorescence artefact?] and PTPN22 act -3.0.
COC(=O)c1c(C)[nH]c(C(=O)CSc2ccc(Cl)cc2)c1C was read as FAK blocker -1.6, ERa SRC1 pot 103.3, LYP inh 2 -3.3, ERb SRC1 inh 3.4, ERa SRC1 inh 4.2 and PTPN22 act 2.9.
`Oc1c(Br)cc(C2N=C(c3ccccc3Cl)NO2)cc1Br` (configuration not stated) gave FAK blocker -1.1, ERa SRC1 pot 61.6, LYP inh 2 1.1, ERb SRC1 inh -0.7, ERa SRC1 inh -2.3 and PTPN22 act 1.9.
`COc1ccc(-c2noc(CSc3nnc(Cc4ccccc4)n3-c3cccc(C)c3)n2)cc1OC` gave FAK blocker 0.8, ERa SRC1 pot active[fluorescence artefact?], LYP inh 2 1.7, ERb SRC1 inh -1.1, ERa SRC1 inh 2.2 and PTPN22 act 0.9.
CCn1ncc(Br)c1C(=O)Nc1ccc(F)cc1F was read as FAK blocker -2.8, ERa SRC1 pot 114.8, LYP inh 2 -9.7, ERb SRC1 inh 2.5, ERa SRC1 inh 0.3 and PTPN22 act 5.9.
Screening c1ccc(-n2ncc3c(NCC4CCCO4)ncnc32)cc1 (configuration not stated) returned FAK blocker -1.6, ERa SRC1 pot 116.7, LYP inh 2 -0.2, ERb SRC1 inh -2.8, ERa SRC1 inh -5.3 and PTPN22 act -2.0.
Screening COC(=O)Nc1ccc(S(=O)(=O)NCCO)cc1 returned FAK blocker -4.0, LYP inh 2 0.1 and PTPN22 act -2.6.
Screening COc1cccc(-c2nc(-c3ccc(NC(=O)Cc4ccccc4OC)cc3)no2)c1 returned FAK blocker 0.8, ERa SRC1 pot 197.4, LYP inh 2 2.0, ERb SRC1 inh 13.2, ERa SRC1 inh 26.2 and PTPN22 act -5.2.
For COC(=O)c1ccccc1NC(=O)c1cc2ncc(Br)cn2n1 the results were FAK blocker 0.6, ERa SRC1 pot 579.1*[fluorescence artefact?], LYP inh 2 7.3, ERb SRC1 inh 33.1, ERa SRC1 inh 27.0 and PTPN22 act -8.8.
`Cc1ccc(C(=O)Cn2c(C(=O)/C=C/c3ccccc3)nc3ccccc32)cc1` gave FAK blocker 3.1, LYP inh 2 6.2 and PTPN22 act -3.2.
For CCc1c(C)sc(NC(=O)c2cc(-c3ccc(OC)c(OC)c3)on2)c1C#N the results were FAK blocker 0.1, ERa SRC1 pot 60.2, LYP inh 2 11.8, ERb SRC1 inh 22.9, ERa SRC1 inh 2.0 and PTPN22 act -10.3.
For Cc1ccc(-c2nc3ccccc3o2)cc1NC(=O)c1ccc2c(c1)OCO2 the results were FAK blocker 0.8, ERa SRC1 pot 265.8*, LYP inh 2 -1.8, ERb SRC1 inh 1.0, ERa SRC1 inh 31.2 and PTPN22 act -2.6.
For COc1ccc(-c2ccc(-c3noc(C)n3)c(OC)n2)cc1 the results were FAK blocker 1.8, ERa SRC1 pot 152.0, LYP inh 2 -7.9, ERb SRC1 inh 9.2, ERa SRC1 inh 12.9 and PTPN22 act 6.6.
`CN(C)S(=O)(=O)c1ccc(C(=O)Nc2nnc(Cc3ccccc3)s2)cc1` gave FAK blocker -1.1, ERa SRC1 pot 110.0, LYP inh 2 3.3, ERb SRC1 inh 13.4, ERa SRC1 inh 19.1 and PTPN22 act -0.7.
Screening CN(CC(O)COc1ccc(S(=O)(=O)N2CCOCC2)cc1)C1CCCCC1 (configuration not stated) returned FAK blocker -0.3, ERa SRC1 pot 101.0, LYP inh 2 -1.5, ERb SRC1 inh 78.3*, ERa SRC1 inh -5.4 and PTPN22 act 1.0.
O=C(NN1C(=O)c2ccccc2C1=O)C1CCCCC1 was read as FAK blocker -1.3, LYP inh 2 -1.6 and PTPN22 act 7.3.
Screening CCN1C(=O)CC(N2CCN(c3ccc(C(=O)c4ccccc4)cc3)CC2)C1=O (configuration not stated) returned FAK blocker -2.8, ERa SRC1 pot 99.7, LYP inh 2 8.0, ERb SRC1 inh 1.0, ERa SRC1 inh 7.7 and PTPN22 act -11.8.

Screening data as filed in PubChem BioAssay.
